Our source for the AC50 and outcome values is PubChem BioAssay (EPA / NIEHS).

Inconclusive results are not listed. Calls of active or inactive are those of the source. The calls were made as follows: active = hit-call score of the fitted dose curve at least 0.9, where 1 is the maximum; inconclusive = response in the unintended direction; inactive = score below 0.9.

Assay [1] deals with human Matrix Metalloproteinase-1 (MMP1), MMP1 (gene 4312) (UniProt P03956). Nature of the assay: NVS_ENZ_hMMP1: NovaScreen (NVS) Enzymatic Assay for human Matrix Metalloproteinase-1 (MMP1) (AID 2283181). In a few lines: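 Cell-free fluorescent substrate assay of human MMP1, read after 1 h. A single 25 uM duplicate screen was followed by concentration series to a maximum of 50 uM for actives meeting threshold; inhibition analysed against DMSO baseline.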

Assay [2] concerns the target Bile acid receptor (Homo sapiens) (UniProt Q96RI1). The assay can be described thus: NVS_NR_hFXR_Agonist: NovaScreen (NVS) Nuclear Receptor Binding Assay for human Farnesoid X Receptor Agonism (FXR) (AID 2283347). The procedure, abridged:
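Agonist-mode FXR assay read by time-resolved FRET 1 h after compound addition, using isolated human receptor protein without cells. Duplicate 25 uM single-point primary screen, concentration series for confirmed actives; DMSO as baseline.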

Assay [3] can be described thus: ATG_M_32_XSP2: Attagene TRANS-FACTORIAL Multi-Species (XSP2) HepG2 Assay for M19 Transcription Factor (Internal Marker) (AID 2283826). The procedure, abridged:
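HepG2 cells transiently transfected with GAL4-UAS reporter units; XSP2 panel included 3 nM 6-alpha-fluorotestosterone and 1.5 nM norgestrel for androgen receptor stimulation. Reporter mRNA read 24 h post-dosing by RT-PCR/capillary electrophoresis; fitted upward versus DMSO.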

Assay [4] addresses human Phosphatase and Tensin Homolog (PTEN), PTEN (gene 5728) (UniProt P60484). The assay can be described thus: NVS_ENZ_hPTEN: NovaScreen (NVS) Enzymatic Assay for human Phosphatase and Tensin Homolog (PTEN) (AID 2283203). In a few lines:
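Loss of fluorescent product signal after mobility-shift separation reports PTEN activity, recombinant human enzyme, 1 h after compound addition. Single 25 uM duplicate screen, then concentration-response on actives; DMSO baseline.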

For another assay, the target named is PPP2CA (gene 5515) (UniProt P67775). Nature of the assay: NVS_ENZ_hPPP2CA: NovaScreen (NVS) Enzymatic Assay for human Protein Phosphatase 2 Aatalytic subunit Alpha (PPP2CA) (AID 2283199). The procedure, abridged:
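Cell-free phosphatase activity: fluorescent substrate turnover by recombinant human enzyme, resolved by mobility shift at 1.33 h. Compounds passing the 25 uM duplicate primary screen were rerun in singleton series with a 50 uM top concentration.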

Assay [5] deals with human MET Proto-Oncogene, Receptor Tyrosine Kinase (MET), MET (gene 4233) (UniProt P08581). The assay can be described thus: NVS_ENZ_hMet: NovaScreen (NVS) Enzymatic Assay for human MET Proto-Oncogene, Receptor Tyrosine Kinase (MET) (AID 2283180). In a few lines: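 Hits from a 25 uM duplicate screen were retested in concentration series up to 50 uM. Enzyme activity was measured by fluorescence after electrophoretic separation of product from substrate, 1 h after compound addition, relative to DMSO.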

In assay [6] the target is human p21 Activated Kinase 4 (PAK4), PAK4 (gene 10298) (UniProt O96013). Nature of the assay: NVS_ENZ_hPAK4: NovaScreen (NVS) Enzymatic Assay for human p21 Activated Kinase 4 (PAK4) (AID 2283189). In a few lines:
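Extracted PAK4 enzyme activity read by fluorescence with mobility-shift separation 1 h after chemical addition. Duplicate single-concentration screen at 25 uM, DMSO as negative control.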

In assay [7] the target is human Tyrosine Protein Kinase Receptor Tie-2 (Tie2), TEK (gene 7010) (UniProt Q02763). The assay can be described thus: NVS_ENZ_hTie2: NovaScreen (NVS) Enzymatic Assay for human Tyrosine Protein Kinase Receptor Tie-2 (Tie2) (AID 2283225). The procedure, abridged: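 Substrate and product were separated by mobility shift and detected by fluorescence after a 1-hour reaction with recombinant Tie2. Chemicals passing a 25 uM single-point screen were titrated to a maximum of 50 uM. Results were normalized to DMSO baseline.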

Assay [8] has as its target human Fibroblast Growth Factor Receptor 1 (FGFR1), FGFR1 (gene 2260) (UniProt P11362). The assay can be described thus: NVS_ENZ_hFGFR1: NovaScreen (NVS) Enzymatic Assay for human Fibroblast Growth Factor Receptor 1 (FGFR1) (AID 2283159). In a few lines: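 Cell-free recombinant kinase with fluorescent substrate, product separated by electrophoretic mobility shift; read 1 hour after dosing, loss of signal relative to DMSO. Initial screen in duplicate at 25 uM, actives followed in concentration series.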

Assay [9] relates to rat Monoamine Oxidase, MAO-A, Central (MAOAC), gene 29253. The assay can be described thus: NVS_ENZ_rMAOAC: NovaScreen (NVS) Enzymatic Assay for rat Monoamine Oxidase, MAO-A, Central (MAOAC) (AID 2283243).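 Also: potency refers to inhibition seen as signal drop below DMSO baseline.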 The procedure, abridged:
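Scintillation read-out of MAO-A activity in rat brain lysate, 1.5 h post-dosing. Primary single-concentration screen: 25 uM, duplicate; actives re-tested in concentration series. DMSO = negative control/baseline.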

Assay [10] concerns the target rat Corticotropin Releasing Factor Receptor (CRF), Crhr1 (gene 58959) (UniProt P35353). The assay can be described thus: NVS_GPCR_rCRF: NovaScreen (NVS) G Protein-Coupled Receptor Assay for rat Corticotropin Releasing Factor Receptor (CRF) (AID 2283300). In a few lines:
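Single-concentration (25 uM, duplicate) radioligand binding on rat cortical membrane preparations, counted by scintillation after 2 h. Activity scored as signal loss relative to DMSO negative control.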

Assay [11] deals with rat Acetylcholinesterase (AChE), Ache (gene 83817) (UniProt P37136). Nature of the assay: NVS_ENZ_rAChE: NovaScreen (NVS) Enzymatic Assay for rat Acetylcholinesterase (AChE) (AID 2283233). The procedure, abridged:
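Compounds first screened at 25 uM in duplicate, then those passing threshold tested in concentration series up to 50 uM, against AChE from rat brain membranes. Enzyme activity read by absorbance at 0.33 h; inhibition scored versus DMSO.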

Assay [12] concerns the target rat Monoamine Oxidase, MAO-B, Peripheral (MAOBP), Maob (gene 25750) (UniProt P19643). The assay can be described thus: NVS_ENZ_rMAOBP: NovaScreen (NVS) Enzymatic Assay for rat Monoamine Oxidase, MAO-B, Peripheral (MAOBP) (AID 2283242).
In assay [13] the target is rat Gamma-Aminobutyric Acid Type A Receptor BDZ, alpha 6 site (GABARa6), Gabra6 (gene 29708) (UniProt P30191). The assay can be described thus: NVS_LGIC_rGABARa6: NovaScreen (NVS) Ligand-Gated Ion Channel Assay for rat Gamma-Aminobutyric Acid Type A Receptor BDZ, alpha 6 site (GABARa6) (AID 2283339). In a few lines:
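Actives from a 25 uM duplicate screen were retested in concentration series (max 50 uM). Specific radioligand displacement from rat cerebellar membranes was counted by filter-based scintillation at 1 h; DMSO served as baseline.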

The target of assay [14] is human NIMA (Never In Mitosis Gene A)-Related Kinase 2 (NEK2), NEK2 (gene 4751) (UniProt P51955). The assay can be described thus: NVS_ENZ_hNEK2: NovaScreen (NVS) Enzymatic Assay for human NIMA (Never In Mitosis Gene A)-Related Kinase 2 (NEK2) (AID 2283188). In a few lines: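 Compounds were first screened in duplicate at 25 uM, with actives followed up in concentration series. Recombinant NEK2 activity, cell-free, was read 1 h after dosing by fluorescence intensity after mobility-shift separation. Signal loss was scored against DMSO.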

Assay [15] addresses rat Monoamine Oxidase, MAO-B, Central (MAOBC), Maob (gene 25750) (UniProt P19643). Nature of the assay: NVS_ENZ_rMAOBC: NovaScreen (NVS) Enzymatic Assay for rat Monoamine Oxidase, MAO-B, Central (MAOBC) (AID 2283238). In a few lines:
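Actives from a duplicate 25 uM screen went on to singleton concentration-response with a 50 uM maximum. Enzyme source was rat brain tissue MAO-B, assayed cell-free. Radiolabelled product was counted by scintillation 1.17 h post-dose, with signal loss relative to DMSO.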

The target of assay [16] is bovine Gamma-Aminobutyric Acid Type A Receptor BDZ, alpha 1 site (GABARa1), GABRA1 (gene 780973) (UniProt P08219). The assay can be described thus: NVS_LGIC_bGABARa1: NovaScreen (NVS) Ligand-Gated Ion Channel Assay for bovine Gamma-Aminobutyric Acid Type A Receptor BDZ, alpha 1 site (GABARa1) (AID 2283321). In a few lines:
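Bovine cortex membrane preparation, benzodiazepine site on GABA-A alpha1; specific radioligand displacement read after 0.75 h by filtration and scintillation. Screen at 25 uM, then singleton titrations up to 50 uM; DMSO baseline.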

Sequence of human Matrix Metalloproteinase-1 (MMP1), MMP1 (gene 4312) (P03956 whole entry, looked up): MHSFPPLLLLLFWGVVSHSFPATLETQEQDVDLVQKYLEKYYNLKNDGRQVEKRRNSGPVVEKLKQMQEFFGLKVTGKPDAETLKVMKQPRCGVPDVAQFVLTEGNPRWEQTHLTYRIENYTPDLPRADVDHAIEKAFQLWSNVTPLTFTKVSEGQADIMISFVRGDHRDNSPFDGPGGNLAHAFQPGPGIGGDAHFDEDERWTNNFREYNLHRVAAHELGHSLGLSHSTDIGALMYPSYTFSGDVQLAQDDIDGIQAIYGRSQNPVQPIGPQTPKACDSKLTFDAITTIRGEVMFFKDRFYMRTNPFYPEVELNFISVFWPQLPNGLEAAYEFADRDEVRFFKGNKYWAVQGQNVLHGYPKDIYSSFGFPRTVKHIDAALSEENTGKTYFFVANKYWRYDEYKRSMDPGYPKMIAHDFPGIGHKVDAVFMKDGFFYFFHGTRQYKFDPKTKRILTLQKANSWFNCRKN
Sequence of human Fibroblast Growth Factor Receptor 1 (FGFR1), FGFR1 (gene 2260) (P11362 whole entry, looked up): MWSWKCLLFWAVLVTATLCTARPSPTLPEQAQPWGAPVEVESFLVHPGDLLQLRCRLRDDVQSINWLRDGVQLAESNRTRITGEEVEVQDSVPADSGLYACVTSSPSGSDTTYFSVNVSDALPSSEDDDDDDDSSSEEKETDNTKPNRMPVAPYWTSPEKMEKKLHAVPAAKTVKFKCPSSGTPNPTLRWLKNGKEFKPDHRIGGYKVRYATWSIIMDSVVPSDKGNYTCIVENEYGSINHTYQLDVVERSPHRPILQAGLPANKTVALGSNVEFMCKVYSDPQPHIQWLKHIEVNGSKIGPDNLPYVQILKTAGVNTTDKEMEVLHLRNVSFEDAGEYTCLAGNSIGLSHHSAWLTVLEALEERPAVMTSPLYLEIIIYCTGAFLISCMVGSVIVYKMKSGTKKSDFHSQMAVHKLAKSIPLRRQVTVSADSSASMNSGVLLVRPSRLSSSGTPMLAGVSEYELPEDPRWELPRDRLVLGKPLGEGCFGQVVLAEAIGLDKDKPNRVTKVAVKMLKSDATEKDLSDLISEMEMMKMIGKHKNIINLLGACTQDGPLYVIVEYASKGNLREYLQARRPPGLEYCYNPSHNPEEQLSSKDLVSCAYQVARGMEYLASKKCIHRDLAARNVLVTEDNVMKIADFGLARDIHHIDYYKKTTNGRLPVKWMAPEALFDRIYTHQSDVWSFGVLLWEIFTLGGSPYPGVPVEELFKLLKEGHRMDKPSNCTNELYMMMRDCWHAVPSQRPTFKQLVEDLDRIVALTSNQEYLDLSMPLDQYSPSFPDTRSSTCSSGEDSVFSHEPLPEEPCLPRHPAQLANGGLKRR
Sequence of rat Monoamine Oxidase, MAO-B, Peripheral (MAOBP), Maob (gene 25750) (P19643 whole entry, looked up): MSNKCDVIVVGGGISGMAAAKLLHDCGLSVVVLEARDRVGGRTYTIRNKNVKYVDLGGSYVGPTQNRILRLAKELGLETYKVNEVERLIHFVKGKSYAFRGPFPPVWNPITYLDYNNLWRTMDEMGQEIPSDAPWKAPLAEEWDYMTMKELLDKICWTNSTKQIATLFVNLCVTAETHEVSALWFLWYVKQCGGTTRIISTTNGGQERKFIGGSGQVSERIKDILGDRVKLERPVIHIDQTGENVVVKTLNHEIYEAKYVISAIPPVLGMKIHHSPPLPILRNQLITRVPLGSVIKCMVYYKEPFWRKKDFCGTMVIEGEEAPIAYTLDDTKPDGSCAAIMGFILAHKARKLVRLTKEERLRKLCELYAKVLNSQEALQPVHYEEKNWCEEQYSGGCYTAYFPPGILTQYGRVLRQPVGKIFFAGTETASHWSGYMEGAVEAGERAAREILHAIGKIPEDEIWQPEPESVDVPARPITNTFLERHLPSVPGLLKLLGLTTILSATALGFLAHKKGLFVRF
Sequence of human Phosphatase and Tensin Homolog (PTEN), PTEN (gene 5728) (P60484 whole entry, looked up): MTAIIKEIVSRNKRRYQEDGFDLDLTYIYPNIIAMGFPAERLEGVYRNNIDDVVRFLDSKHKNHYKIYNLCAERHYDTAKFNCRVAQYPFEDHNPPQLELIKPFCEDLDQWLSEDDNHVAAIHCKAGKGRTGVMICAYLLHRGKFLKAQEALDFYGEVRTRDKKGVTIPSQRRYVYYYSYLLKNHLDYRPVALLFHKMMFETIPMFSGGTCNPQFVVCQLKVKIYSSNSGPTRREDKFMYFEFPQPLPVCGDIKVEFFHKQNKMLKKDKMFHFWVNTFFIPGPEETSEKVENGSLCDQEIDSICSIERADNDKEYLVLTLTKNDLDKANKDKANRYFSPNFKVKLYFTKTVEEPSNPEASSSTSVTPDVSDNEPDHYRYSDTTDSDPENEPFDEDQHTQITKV
Sequence of human p21 Activated Kinase 4 (PAK4), PAK4 (gene 10298) (O96013 whole entry, looked up): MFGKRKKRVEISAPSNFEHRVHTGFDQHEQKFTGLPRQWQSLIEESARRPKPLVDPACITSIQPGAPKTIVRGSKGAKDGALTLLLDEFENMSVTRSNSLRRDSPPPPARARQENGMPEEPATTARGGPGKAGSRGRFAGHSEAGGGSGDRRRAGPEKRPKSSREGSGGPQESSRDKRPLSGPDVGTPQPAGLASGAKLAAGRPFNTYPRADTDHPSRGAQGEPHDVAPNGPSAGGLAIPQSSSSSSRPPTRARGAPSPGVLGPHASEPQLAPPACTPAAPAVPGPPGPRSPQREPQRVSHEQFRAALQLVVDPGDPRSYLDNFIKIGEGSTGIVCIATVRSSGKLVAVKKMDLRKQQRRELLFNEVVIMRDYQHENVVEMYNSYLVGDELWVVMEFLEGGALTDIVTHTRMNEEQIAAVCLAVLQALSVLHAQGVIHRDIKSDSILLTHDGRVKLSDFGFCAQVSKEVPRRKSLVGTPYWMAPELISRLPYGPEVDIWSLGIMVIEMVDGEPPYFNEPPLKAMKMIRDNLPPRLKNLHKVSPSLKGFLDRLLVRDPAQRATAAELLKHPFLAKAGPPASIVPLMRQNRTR
Sequence of rat Gamma-Aminobutyric Acid Type A Receptor BDZ, alpha 6 site (GABARa6), Gabra6 (gene 29708) (P30191 whole entry, looked up): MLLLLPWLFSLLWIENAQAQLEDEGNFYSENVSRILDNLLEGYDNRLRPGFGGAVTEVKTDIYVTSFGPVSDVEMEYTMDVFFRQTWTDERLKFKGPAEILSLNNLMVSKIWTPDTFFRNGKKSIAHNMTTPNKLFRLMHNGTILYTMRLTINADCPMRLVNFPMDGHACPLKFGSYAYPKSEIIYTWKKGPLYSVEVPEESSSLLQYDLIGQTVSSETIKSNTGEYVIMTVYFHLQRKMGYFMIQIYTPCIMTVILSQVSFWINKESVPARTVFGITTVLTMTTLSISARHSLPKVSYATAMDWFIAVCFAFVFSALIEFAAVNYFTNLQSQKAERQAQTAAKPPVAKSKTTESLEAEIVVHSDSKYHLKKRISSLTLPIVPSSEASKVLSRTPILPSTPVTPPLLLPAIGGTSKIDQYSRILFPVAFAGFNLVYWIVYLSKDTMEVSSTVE
Sequence of Bile acid receptor (Homo sapiens) (Q96RI1 whole entry, looked up): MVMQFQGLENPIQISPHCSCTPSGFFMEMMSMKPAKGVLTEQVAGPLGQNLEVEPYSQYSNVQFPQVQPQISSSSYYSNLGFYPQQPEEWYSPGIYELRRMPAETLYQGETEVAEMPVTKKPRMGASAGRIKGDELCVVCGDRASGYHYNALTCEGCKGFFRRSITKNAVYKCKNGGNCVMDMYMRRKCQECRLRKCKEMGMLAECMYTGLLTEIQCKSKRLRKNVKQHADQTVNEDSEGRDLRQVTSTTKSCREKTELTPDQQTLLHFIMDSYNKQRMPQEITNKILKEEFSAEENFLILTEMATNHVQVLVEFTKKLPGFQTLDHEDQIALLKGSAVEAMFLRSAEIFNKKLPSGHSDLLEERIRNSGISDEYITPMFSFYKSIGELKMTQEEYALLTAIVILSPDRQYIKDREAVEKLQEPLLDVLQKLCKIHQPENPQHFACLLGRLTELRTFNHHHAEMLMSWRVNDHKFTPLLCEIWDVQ
Sequence of rat Monoamine Oxidase, MAO-B, Central (MAOBC), Maob (gene 25750) (P19643 whole entry, looked up): as the sequence (P19643 whole entry, looked up) above
Sequence of bovine Gamma-Aminobutyric Acid Type A Receptor BDZ, alpha 1 site (GABARa1), GABRA1 (gene 780973) (P08219 whole entry, looked up): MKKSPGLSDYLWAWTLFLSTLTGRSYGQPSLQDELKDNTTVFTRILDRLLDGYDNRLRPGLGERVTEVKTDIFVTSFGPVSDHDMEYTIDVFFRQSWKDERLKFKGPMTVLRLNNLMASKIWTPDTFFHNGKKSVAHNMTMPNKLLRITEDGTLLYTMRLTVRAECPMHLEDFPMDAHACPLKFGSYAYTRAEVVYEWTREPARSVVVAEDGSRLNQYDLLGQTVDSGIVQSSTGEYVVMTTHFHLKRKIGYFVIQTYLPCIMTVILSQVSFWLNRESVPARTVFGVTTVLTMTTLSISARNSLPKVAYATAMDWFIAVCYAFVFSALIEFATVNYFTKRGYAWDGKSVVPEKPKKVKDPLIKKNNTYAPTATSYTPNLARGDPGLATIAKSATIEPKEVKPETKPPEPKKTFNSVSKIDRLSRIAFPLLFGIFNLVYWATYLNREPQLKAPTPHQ

`Cc1c(C)c2c(c(C)c1O)CCC(C)(COc1ccc(CC3SC(=O)NC3=O)cc1)O2` (stereo not drawn): the AC50 in [1] is 6.75 µM (active). Besides, the compound was classed as inactive in [2] and in assay [3].
With `CCOC(=O)[C@H](C)O`, in assay [4], the call was inactive.
Turning to `CC(=O)CC(c1ccccc1)c1c(O)c2ccccc2oc1=O` (stereo not drawn), in the assay with PPP2CA (gene 5515), the compound was classed as inactive.
Turning to `CC(O)CO` (stereo not drawn), in assay [5], the call was inactive.
On to `CC(C)c1cccc(C(C)C)c1N1C(=O)c2ccc(O)cc2C1=O`, for which the compound was classed as inactive in assay [6] and in assay [7].
With `CC(C)c1cccc(C(C)C)c1NC(=O)NS(=O)(=O)c1cc(C(C)(C)O)co1`, the AC50 in assay [1] is 37.1 µM (active).
Turning to `CCc1nn(C2CCCCC2)c2cc(C3(C#N)CCC(C(=O)O)CC3)ccc12` (stereo not drawn), in [1], the AC50 was 12.1 µM (active).
On to `O=C1O[C@H]([C@H](O)CO)C(O)=C1O`, for which the compound was called inactive in assay [6].
In the case of `CCC(C)c1ccccc1O` (stereo not drawn), in assay [1], the AC50 is 11.9 µM (active).
Take `Cc1cc(Cc2ccc(N)c(C)c2)ccc1N`: in assay [6], the outcome was inactive.
For the compound `Cc1cc(C)c(O)c(C)c1`, the call in [8], in assay [9] and in assay [10] was inactive.
In the case of `CC(C)=CCC/C(C)=C\CO`, the compound was called inactive in assay [8] and in [11].
For the compound `C=CCCCCCCCCCCCC`, the compound was called inactive in assay [1].
Take `CCCCN1C(=O)[C@@H]([C@H](O)C2CCCCC2)NC(=O)C12CCN(Cc1ccc(Oc3ccc(C(=O)O)cc3)cc1)CC2`: the result in [1] and in assay [12] was inactive.
For `Nc1ccc(F)c([N+](=O)[O-])c1`, the result in [4] was inactive.
For `CC(C)(C)CC(C)(C)c1ccc(O)c(-n2nc3ccccc3n2)c1`, the compound was classed as inactive in assay [8] and in [13].
Turning to `CCCOC(=O)c1cc(O)c(O)c(O)c1`, the AC50 in [1] is 16.1 µM (active).
For the compound `CCCCCCCCCCCCCCCC`, the outcome in [4] was inactive.
As to `c1ccc(C(O[C@@H]2CCCN(CCc3ccc4c(c3)OCO4)C2)c2ccccc2)cc1`, the compound was classed as inactive in assay [14]. Moreover, in assay [9], the AC50 was 20.5 µM (active).
Regarding `CCC(=O)OCC=Cc1ccccc1`, the outcome in assay [4] was inactive.
Take `O=C(O)c1cccnc1`: in assay [1], the compound was classed as inactive.
Take `Fc1ccc(Br)cc1`: the compound was called inactive in assay [4].
Regarding `CN1CCN(Cc2cc(-c3ccc4[nH]c(=O)oc4c3)co2)[C@@H](c2ccc(F)cc2)C1`, the AC50 in [1] was 10.5 µM (active); in [15], 10.6 µM (active); in assay [12] it was 10.1 µM (active); in [9], 22 µM (active). For the same compound, the compound was called inactive in [11].
`O=C(OCCOCCOC(=O)c1ccccc1)c1ccccc1`: the result in [8] and in [13] was inactive. In addition, the AC50 in assay [16] was 1.4 µM (active).
Regarding `Cc1cc(=O)[nH]c(=S)[nH]1`, the compound was classed as inactive in [1].
As to `Cc1ccc([N+](=O)[O-])cc1N`, the outcome in assay [1] was inactive. Moreover, the AC50 in assay [12] was 26.1 µM (active).
`CCCCCCCCOC(=O)c1cc(O)c(O)c(O)c1`: the AC50 in assay [1] is 13.9 µM (active). Moreover, the result in assay [15] and in assay [2] was inactive.
For the compound `CC[C@H](C)[C@@H](C(=O)O)n1sc2ccccc2c1=O`, the call in assay [8], in [16] and in [13] was inactive.

Usually AC50 stands for the concentration giving half of the maximal activity seen.
